# Active and inactive are the calls of the source.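 Rule for the calls, unless noted: active = primary screen active and over 50% activation in each of two duplicate runs; inactive = the rest.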
# Test system: TRPC4 beta (transient receptor potential cation channel C4), mouse
# Experiment: TRPC4 cation channel opening, retest – cell-based, Fluo4 calcium, HEK293 TRPC4beta/mu-opioid, duplicates, 10 µM, confirmation (AID 2426;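 active = fluorescence ratio normalized to control raised more than 50% in primary screen plus both repeat runs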)
# Conditions: Fluo4 calcium fluorescence, at 10 µM
row,Compound,outcome
1,O=C(c1cccc(C(F)(F)F)c1)C1CCCN(Cc2ccccc2O)C1 (centres undefined),inactive
2,CCOC(=O)C1(CCc2ccccc2)CCN(Cc2ccco2)CC1,inactive
3,Nc1ccccc1-[n+]1c(-c2ccccc2)cc(-c2ccccc2)cc1-c1ccccc1,inactive
4,CCc1nccc2c1[nH]c1ccccc12,inactive
5,CCOC(=O)C(O)(c1ccc(NC(=S)NC(=O)c2ccc(Cl)cc2Cl)c(C)c1)C(F)(F)F (centres undefined),inactive
6,COc1ccc(OC)c(N2Cc3ccccc3C2=N)c1,inactive
7,CCOc1c(Cl)cc(CNC(C)C(O)c2ccccc2)cc1OC (centres undefined),inactive
8,Cc1cccc(N2CCc3c2nc2ccccc2c3N)c1,inactive
9,COc1ccc(C)cc1NC1=NC(C)(C)CS1,inactive
10,N=c1n(CCO)c2ccccc2n1Cc1ccccc1,inactive
11,CCc1ccc(OCCCN=C(C)c2c(O)n(C)c(=O)n(C)c2=O)cc1,inactive
12,O=C(CN1CCCC1)Nc1ccc(Cl)cc1C(=O)c1ccccc1,inactive
13,O=C(c1ccc(Cl)cc1)C1CCCN(C2CCSCC2)C1 (centres undefined),inactive
14,Cc1ccc(C2CN(C)CC2C(=O)c2ccc(F)cc2)cc1 (centres undefined),inactive
15,O=C(Cc1ccccc1)N1CCN(Cc2cccc(Br)c2)CC1,inactive
16,Cc1cccc(N=Cc2c(O)n(-c3ccccc3C)c(=O)[nH]c2=O)c1,inactive
17,CC(Cc1ccccc1Sc1ccccc1O)N(C)C (centres undefined),inactive
18,COc1ccc(OC)c(CN2CCCC(C(=O)c3sccc3C)C2)c1 (centres undefined),inactive
19,CCCCc1ncc(CN2CCCC(C(=O)c3ccc(SC)cc3)C2)[nH]1 (centres undefined),inactive

# Test system: transient receptor potential cation channel C4 beta (TRPC4), mouse
# Experiment: TRPC4 cation channel opening, second retest – cell-based, second round, Fluo4, HEK293 TRPC4beta/mu-opioid, 1 µM, confirmation (AID 2461)
# Conditions: Fluo4 calcium fluorescence, at 1 µM
row,Compound,outcome
1,Cc1ccsc1C(=O)C1CCCN(Cc2ccccc2O)C1 (centres undefined),inactive
2,COc1ccc(C[C@@H]2c3cc(O)c(OC)cc3CCN2C)cc1O,inactive
3,CCC1=Nc2cc(C(=O)N3CCC4(CC3)OCCO4)ccc2Sc2ccc(C)cc21,inactive
4,Cc1ccc(CN2C3CCCC2CC(NC(=S)NCc2ccccc2)C3)cc1 (centres undefined),inactive
5,COc1ccc(Br)cc1CN1CCN(C(=O)Cc2ccccc2)CC1,inactive
6,CC(C)CN(CC(C)C)c1ccc(C=C2C(=O)NC(=S)NC2=O)cc1[N+](=O)[O-],inactive
7,CCOC(=O)C1(CCc2ccccc2)CCN(Cc2cccc3c2OCO3)CC1,inactive
8,COc1ccc(CN2CCCC(C(=O)c3sccc3C)C2)cc1O (centres undefined),inactive
9,CCN1CCN(Cc2cc(Br)ccc2O)CC1,inactive
10,CCN(CC)c1ccc([N+](=O)[O-])c2cccnc12,inactive
11,CN(CCOc1ccc(C=C2C(=O)NC(=O)NC2=O)cc1)c1ccccn1,inactive
12,CCN(CC)CC(=O)Nc1ccc(Cl)cc1C(=O)c1ccccc1,inactive
13,COc1cccc(O)c1CN1CCCC(C(=O)c2sccc2C)C1 (centres undefined),inactive
14,CCC1=Nc2cc(C(=O)N3CCC4(CC3)OCCO4)ccc2Sc2ccc(Br)cc21,inactive
15,COc1ccc2[nH]cc(CCN(C)C)c2c1,inactive
16,CC(=O)OC1(c2ccccc2)CCN(C2CCCCC2)CC1C (centres undefined),inactive
17,CCOC(=O)C1(c2ccccc2)CCN(CC(=O)Nc2ccc(C)cc2)CC1,inactive
18,COc1ccc(O)c(CN2CCCC(C(=O)c3sccc3C)C2)c1 (centres undefined),inactive

row,Compound,outcome
1,Clc1ccc(OCC#CCN2CCCC2)cc1,inactive
2,O=C(c1cccc(C(F)(F)F)c1)C1CCCN(Cc2ccccc2O)C1 (centres undefined),inactive
3,CCOC(=O)C1(CCc2ccccc2)CCN(Cc2ccco2)CC1,inactive
4,Nc1ccccc1-[n+]1c(-c2ccccc2)cc(-c2ccccc2)cc1-c1ccccc1,inactive
5,CCc1nccc2c1[nH]c1ccccc12,inactive
6,CCOC(=O)C(O)(c1ccc(NC(=S)NC(=O)c2ccc(Cl)cc2Cl)c(C)c1)C(F)(F)F (centres undefined),inactive
7,COc1ccc(OC)c(N2Cc3ccccc3C2=N)c1,inactive
8,CCOc1c(Cl)cc(CNC(C)C(O)c2ccccc2)cc1OC (centres undefined),inactive
9,Cc1cccc(N2CCc3c2nc2ccccc2c3N)c1,inactive
10,COc1ccc(C)cc1NC1=NC(C)(C)CS1,inactive
11,N=c1n(CCO)c2ccccc2n1Cc1ccccc1,inactive
12,CCc1ccc(OCCCN=C(C)c2c(O)n(C)c(=O)n(C)c2=O)cc1,inactive
13,O=C(CN1CCCC1)Nc1ccc(Cl)cc1C(=O)c1ccccc1,inactive
14,O=C(c1ccc(Cl)cc1)C1CCCN(C2CCSCC2)C1 (centres undefined),inactive
15,Cc1ccc(C2CN(C)CC2C(=O)c2ccc(F)cc2)cc1 (centres undefined),inactive
16,O=C(Cc1ccccc1)N1CCN(Cc2cccc(Br)c2)CC1,inactive
17,Cc1cccc(N=Cc2c(O)n(-c3ccccc3C)c(=O)[nH]c2=O)c1,inactive

# Reference: PubChem BioAssay
